Molecules are shown by their SMILES. Active and inactive are the calls of the source. Rule for the calls: active = hit-call score of the fitted dose curve at least 0.9, where 1 is the maximum; inactive = score below 0.9.

One assay can be described thus: ATG_TA_CIS: Attagene CIS-FACTORIAL HepG2 Assay for human TA Basal Promoter (AID 2282964). Conditions: HepG2 Attagene CIS-factorial TA basal promoter reporter; actives raise or lower the signal. An outline of the steps: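 Cis-factorial format in HepG2: reporters report endogenous factors, not chimeric Gal4 fusions. After 24 h treatment, reporter transcripts were measured by RT-PCR-capillary electrophoresis fluorescence, analysed bidirectionally versus DMSO.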
For the molecule `O=C1CCC(=O)N1Cl`, the call was inactive.
On the same count and under the same terms, as for `C=C(C)[C@H]1CC=C(C)CC1`, the entry is “inactive”; as for `N[C@H]1C(O)O[C@H](CO)[C@H](O)[C@@H]1O` (stereo partly specified), “inactive”.

A short description of another assay: ATG_TCF_b_cat_CIS: Attagene CIS-FACTORIAL HepG2 Assay for human T-Cell-Factor with beta-catenin (TCF/b-cat) (AID 2282965). Conditions: HepG2 TCF/beta-catenin cis-reporter transcription, actives raise or lower the signal. An outline of the steps: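 HepG2 cells transiently transfected with multiple cis-promoter-regulated reporter transcription units, so endogenous transcription factor activity is measured. Reporter mRNA read 24 hours after dosing by RT-PCR, fluorescent labelling and capillary electrophoresis; bidirectional fitting against DMSO.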
On to `C=CC(=O)NC(C)(C)CS(=O)(=O)O`, for which the call was inactive.
With `O=C1CCCC(=O)O1`, the molecule was classed as inactive.
The same measure, in the same setting: as for `CCOc1ccc(N)c([N+](=O)[O-])c1`, the entry is “inactive”; as for `CCOC(=O)Cc1cccc2ccccc12`, “inactive”; as for `C[C@]12C=CC(=O)C=C1CC[C@@H]1[C@@H]2[C@@H](O)C[C@@]2(C)[C@H]1CC[C@]2(O)C(=O)CO`, “inactive”.
The same measure, in the same setting: under `CCC(C)OC(=O)c1ccc(O)cc1` (stereo unspecified) stands “inactive”.
Same read-out and setting: as for `N#[N+]c1ccc2c(S(=O)(=O)[O-])cccc2c1O`, the entry is “inactive”; as for `Cc1cc(C)c(C)c(O)c1`, “inactive”.
For `CCCCCCC1(C)CCC(=O)O1` (stereo unspecified), the result was inactive.
As for `Cc1cccc(C(=O)O)c1`, the outcome was inactive.
The same measure, in the same setting: as for `C=CC(C)(CCC=C(C)C)OC(=O)CC(C)C` (stereo unspecified), the entry is “inactive”; as for `CC/C=C\CCOC(=O)CCCCC`, “inactive”; as for `O=S1(=O)OC(c2ccc(O)cc2)(c2ccc(O)cc2)c2ccccc21`, “inactive”.
The same measure, in the same setting: under `O=C1C(N(CO)C(=O)NCO)N(CO)C(=O)N1CO` (stereo unspecified) stands “inactive”.
The same measure, in the same setting: under `CC(CC=O)c1ccccc1` (stereo unspecified) stands “inactive”.
`CC(C)CCCC(C)CC=O` (stereo unspecified): the result was inactive.
As for `CCN(Cc1cccc(S(=O)(=O)O)c1)c1ccc(C(=C2C=CC(=[N+](CC)Cc3cccc(S(=O)(=O)[O-])c3)C=C2)c2ccccc2)cc1`, the molecule was called inactive.
Still for that read-out and setting: as for `CCO[Si](CCCN=C=O)(OCC)OCC`, the entry is “inactive”; as for `O=S(=O)(Oc1ccc(Cl)cc1Cl)c1ccccc1`, “inactive”; as for `Cc1ccc(C(C)(C)C)cc1`, “inactive”.
Regarding `ON(Cc1ccccc1)Cc1ccccc1`, the molecule was classed as inactive.
The same measure, in the same setting: under `CC1=CC[C@H](C(C)C)C=C1` stands “inactive”; under `CC(C)=CCC[C@H](C)CCO`, “inactive”.
As to `COC(=O)c1c(C)cc(O)c(C)c1O`, the result was inactive.
The same measure, in the same setting: under `CCC(C)(C)C1CCCCC1OC(C)=O` (stereo unspecified) stands “inactive”; under `O=CN1CCCCC1`, “inactive”; under `CC(=O)OCc1ccco1`, “inactive”.
On to `NC(=O)OCC(COC(N)=O)c1ccccc1`, for which the call was inactive.
Same read-out and setting: as for `C1=Cc2ccccc2C1`, the entry is “inactive”; as for `CCCCC/C=C\C/C=C\CCCCCCCC(=O)OC`, “inactive”; as for `O=C1CCC(=O)N1Cl`, “inactive”.
Still for that read-out and setting: as for `C=C(C)[C@H]1CC=C(C)CC1`, the entry is “inactive”; as for `N[C@H]1C(O)O[C@H](CO)[C@H](O)[C@@H]1O` (stereo partly specified), “inactive”.
